# Sampled rows, rich in hits. Any-hit rate of the full collection: about 19%.
# ELG1 DNA repair: blocks ELG1-dependent DNA repair in HEK293T cells; Potency, µM (highest dose often 46.1 µM), most hits filed as inhibitors; HEK293T ELG1-luciferase reporter, luminescence, 16 h; DNA damage induced by 5-fluorouridine; 330,000 tested, 2.3% active; AID 504467; further: nearly all actives have a fitted effect of over 55% in size
#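 Reporter activity after DNA damage by 5-fluorouridine is monitored. Compound-treated cells incubate 16 hr at 37 °C, then ONE-Glo is added for 30 min before luminescence reading.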
# HT1080 IDH1KD tx: kills HT-1080 cells with IDH1 knockdown; HT-1080 IDH1 knockdown viability, ATP luminescence, 48 h; Potency, µM (titrated, usually from 46.1 µM), most hits filed as cytotoxic; 360,000 tested, 2% active
#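 Knockdown cells (IDH1KD HT-1080) received compounds 2 h after plating at 750 cells/well and were kept 48 h at 37 °C in 5% FBS RPMI. A CellTiter-Glo luminescence read gave % activity for curve fitting.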
# HT1080-NT tox: kills 2HG-producing HT-1080-NT fibrosarcoma cells | HT-1080-NT fibrosarcoma viability, CellTiter-Glo ATP luminescence, 48 h | Potency, µM (top dose mostly 46.1 µM), most hits filed as cytotoxic | 360,000 tested, 1.6% active | AID 686970;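 further: NT is the 2HG producing partner of a matched IDH1 knockdown line; nearly all actives have a fitted effect of over 55% in size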
#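 Compounds were tested in concentration-response format on HT-1080-NT cells for 48 hours at 37 degrees C. Cell viability came from CellTiter-Glo luminescence; curves were classified by r2, response magnitude and activity.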
# DT40 TDP1 CPT: growth inhibition of DT40 Tdp1-/-;hTDP1 cells with camptothecin (screen for TDP1 inhibitors); chicken DT40 Tdp1-/-;hTDP1 cells + 20 nM CPT, ATP luminescence, 48 h; Potency, µM (titrated, usually from 46.2 µM), most hits filed as inhibitors; 420,000 tested, 12% active; AID 686979; further: nearly all actives have a fitted effect of over 55% in size
#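 Chicken DT40 Tdp1-/- cells complemented with human TDP1, 400 cells/well, exposed to compounds plus 20 nM camptothecin for at least 48 h at 37 C; viability read as ATP content by CellTiter-Glo luminescence.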
# IL-1B inflam inh: blocks inflammasome-driven IL-1 beta release | THP-1 LPS/ATP IL-1B secretion, AlphaLISA, 16 h; hits give low values | activity change, % at 57.5 µM | 360,000 tested, 4.7% active; in the data active means activity change below about -50%; inconclusive means mostly about -30% to -49%
#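 Secreted IL-1B measured by AlphaLISA bead assay after 16 h compound exposure of THP-1 cells; compounds (final up to 57.5 uM) added 1 h before LPS (250 ng/mL) and ATP (1.25 mM) stimulation; lower signal means less secretion.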
# DT40 TDP1 no CPT: qHTS for Inhibitors of human tyrosyl-DNA phosphodiesterase 1 (TDP1): qHTS in cells in absence of CPT; Potency, µM (doses to about 46.2 µM), actives largely listed as inhibitors; DT40 Tdp1-/- hTDP1 cells, no CPT, ATP luminescence, 48 h; 420,000 tested, 15% active; further: nearly all actives have a fitted effect of over 55% in size
#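 Growth of hTDP1-complemented DT40 Tdp1-knockout cells is measured by ATP luminescence after at least 48 hr compound exposure at 37 °C, with DMSO substituting for the 20 nM CPT used in the parallel screen.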
# Numbers stand for hits; . = inactive; ? = inconclusive; / = no result shown; [ ] = another dose, or the depositor's remark. Unless noted, the call rests on the fitted dose curve; in most records, active means well fitted curve in the direction sought with a large enough effect; inconclusive means small, poorly fitted or top-dose-only effect, or another doubt; inactive means no such curve, though single readings can be large; an effect the other way counts as inactive or inconclusive.
SMILES,ELG1 DNA repair,HT1080 IDH1KD tx,HT1080-NT tox,DT40 TDP1 CPT,IL-1B inflam inh,DT40 TDP1 no CPT
Cc1ccc(C(=O)c2c[nH]c(C(=O)NCc3cccnc3)c2)cc1,.,.,.,.,.,?
CCCN1C(C(=O)c2ccccc2)=C(OC(=O)c2ccc(OC)cc2)c2ccccc2S1(=O)=O,/,/,/,5.17µM,/,5.17µM
CC(C)Oc1ccc(C(=O)OCC(=O)NC2CCCCCC2)cc1,.,.,.,?,.,16µM
Cc1ccc(/C=C/C(=O)OC(C)C(=O)NC2CCCCC2C)o1 (stereo not drawn),.,.,.,.,.,?
COc1ccc2[nH]c(=O)c(CN(Cc3ccc(C)cc3)Cc3nnnn3CC3CCCO3)cc2c1 (stereo not drawn),?,.,.,?,.,?
COc1cc(COc2ccc3c(C)c(CCC(=O)O)c(=O)oc3c2)cc(OC)c1OC,?,.,.,.,.,?
Nc1ccc(-c2ccc(N)c(C(=O)O)c2)cc1C(=O)O,.,.,.,.,.,.
O=C(Nc1nc(-c2ccc(S(=O)(=O)N3CCCCCC3)cc2)cs1)c1cccs1,13µM,.,.,?,.,21µM
CC(C(=O)NCCC1=CCCCC1)c1ccc([N+](=O)[O-])cc1 (stereo not drawn),.,.,.,?,.,16µM
Cc1ccc(N2CCCC2=O)cc1S(=O)(=O)N1CCOCC1,?,.,.,.,.,.
CN(C)c1ccc(C(=O)C(O)c2ccccc2)cc1 (stereo not drawn),.,.,.,.,.,.
C=CCN(c1ccc(C(=O)Nc2cccc(C)c2)cc1)S(C)(=O)=O,?,.,.,.,.,.
COc1ccc2[nH]cc(CCNc3ccnc(-c4cccnc4)n3)c2c1,/,/,/,21µM,/,?
COc1ccc(NC(=O)CN(c2cc(C)cc(C)c2)S(=O)(=O)c2c(C)n[nH]c2C)cc1,.,?,?,29µM,.,?
Cc1cc(C)c(S(=O)(=O)Nc2ccnc(-c3cccnc3)n2)c(C)c1,.,.,.,.,.,.
Cn1c(=O)cc(OCC(=O)NCc2ccc(F)cc2Cl)c2ccccc21,/,/,/,.,/,.
CC1(C(=O)Nc2ccc3c(c2)OCCO3)CCN1C(=O)CC1CCCC1 (stereo not drawn),/,.,.,?,.,?
COc1ccc(CCN2C(=O)CN(C3CCCCCC3)C(=O)C2c2ccc(Cl)cc2)cc1OC (stereo not drawn),/,/,/,?,/,18µM
CCOc1ccc(CCNC(=O)c2ccc3nc(N4CCOCC4)sc3c2)cc1OCC,23µM,.,.,?,.,?
Cn1nc([N+](=O)[O-])c(C(C#N)c2nc3ccccc3n2C)c(Cl)c1=O (stereo not drawn),?,.,.,?,.,23µM
O=C(Nc1nc(-c2cccs2)cs1)C1=COCCO1,?,.,.,?,.,23.1µM
CC(=O)Nc1ccc(NC2=Nc3ccccc3N3C2=Nc2c(c(C)nn2-c2ccccc2)C3c2ccccc2)cc1 (stereo not drawn),2.8µM,.,.,2.6µM,.,2.3µM
COCCn1c(=O)c(-c2ccc(F)cc2)nc2cnc(OC)nc21,/,/,/,.,/,.
COc1ccc(-c2nc(NC(=O)C3CC(=O)N(c4ccc5c(c4)OCCO5)C3)sc2C)cc1 (stereo not drawn),.,?,?,6.3µM,.,6.3µM
Cc1ccccc1-n1nc2c(c1NC(=O)c1ccc3c(c1)OCO3)CS(=O)(=O)C2,.,.,.,.,.,.
SMILES,ELG1 DNA repair,HT1080 IDH1KD tx,HT1080-NT tox,DT40 TDP1 CPT,IL-1B inflam inh,DT40 TDP1 no CPT
Cc1nn(-c2ccccc2)c(OC(=O)C(C)C)c1Sc1ccc(Cl)cc1,/,/,/,?,/,10µM
CN(C)c1ncc2nc(-c3cccs3)c(=O)n(Cc3cccs3)c2n1,/,/,/,.,/,.
COc1ccc(NS(=O)(=O)c2cccc(NC(=O)c3cnccn3)c2)cc1Br,18µM,.,.,16µM,.,18µM
CCNc1ncc2nc(-c3ccc(F)cc3)c(=O)n(CCC#N)c2n1,/,/,/,.,/,.
Cc1cc2c(C)cc(=O)[nH]c2cc1NC(=O)CCl,?,?,?,5.2µM,-96,2.3µM
CCCNC(=O)N1C[C@H](O)COC[C@H]2O[C@@H](CC(=O)N[C@@H]3CCN(Cc4ccccc4)C3)CC[C@@H]21,/,.,.,.,.,.
OC(c1ccccn1)c1c[nH]c2ccccc12 (stereo not drawn),.,.,.,.,.,.
O=C(NCCCN1CCOCC1)c1cc(-c2ccc(Br)cc2)nc2ccccc12,.,.,.,?,-68,?
O=C(NCCNC[C@@H](O)COc1ccc(O)cc1)N1CCOCC1,/,/,/,.,/,.
CCN(CC)C(c1ccc(C)cc1)c1nnnn1C1CCCCC1 (stereo not drawn),.,.,.,?,.,18µM
